The panel holds about 83,000 compounds, 20% with a hit somewhere; the sample as a whole holds those more often.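 96-well plates, one dose, 48 hours. Percent growth reported; active if below 10.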 Unmarked numbers belong to inactive results. The source made the active and inactive calls.

The source of these data is PubChem BioAssay (NCI).

Test systems include NCI-H23 lung; NCI-H226 lung; NCI-H322M lung; HOP-62 NSCLC; NCI-H460 lung; HOP-92 NSCLC; NCI-H522 lung; A549/ATCC NSCLC; 786-0 renal; COLO 205 colon; DU-145 prostate; K-562 leukemia; MALME-3M melanoma; MDA-MB-231 breast; RXF 393 renal; SF-268 CNS; SF-295 CNS; SF-539 CNS; UACC-257 melanoma; M14 melanoma.
Experiment in all cases: NCI-60 one-dose screen, 48 h (100 = growth as untreated, 0 = no growth, -100 = all killed)
Common to all, as to conditions: 10 µM unless noted

Regarding `CCC[CH2][Sn]([CH2]CCC)([CH2]CCC)[O]c1ccc(Cl)cc1Cl`, the growth is -87.2% (active) in the assay on NCI-H23 lung; -86.5% (active) with NCI-H226 lung; -80.1% (active) in the assay with NCI-H322M lung; -91.7% (active) in the assay on HOP-62 NSCLC; -84.8% (active) in the assay on NCI-H460 lung; -84.9% (active) in the assay with HOP-92 NSCLC. Besides, the growth in the assay with NCI-H522 lung was -90.1% (active); with A549/ATCC NSCLC, -82% (active); with 786-0 renal it was -93.8% (active); in the assay on COLO 205 colon, -75.2% (active); in the assay on DU-145 prostate, -99.4% (active); in the assay on K-562 leukemia it was -65% (active). The growth is -61.5% (active) in the assay with MALME-3M melanoma; -78.2% (active) in the assay with MDA-MB-231 breast; -96.2% (active) with RXF 393 renal; -91% (active) in the assay with SF-268 CNS; -37% (active) in the assay on SF-295 CNS; -83.4% (active) in the assay with SF-539 CNS. Moreover, the values for the growth with UACC-257 melanoma and with M14 melanoma were -88.8% (active) and -83.9% (active), respectively.

As to `CC[C@]12C=CCN3CC[C@]4(C(=C(C(=O)OC)C1)Nc1cc(OC)c(OC(C)=O)cc14)[C@@H]32`, the growth was 20.7% in the assay on NCI-H23 lung; 34.4% in the assay with NCI-H226 lung; 39% with NCI-H322M lung; 20.5% with HOP-62 NSCLC; 8.27% (active) in the assay with NCI-H460 lung; 4.72% (active) in the assay on HOP-92 NSCLC. The growth in the assay with NCI-H522 lung was -1.97% (active); with A549/ATCC NSCLC, 16%; in the assay with 786-0 renal it was 5.06% (active); with COLO 205 colon it was -22.8% (active); in the assay on DU-145 prostate it was 24.3%; in the assay with K-562 leukemia it was 4.08% (active). Moreover, the growth in the assay with MALME-3M melanoma is 112%; with MDA-MB-231 breast, 19.7%; with RXF 393 renal, 37.1%; with SF-268 CNS, 19.5%; in the assay on SF-295 CNS, 20.4%; with SF-539 CNS, 11.2%. The growth in the assay on M14 melanoma is 13.9%.

As to `C[C@]12CC[C@@H]3c4ccc(Oc5nc(N6CC6)nc(N6CC6)n5)cc4CC[C@H]3[C@@H]1CCC2=O`, the growth was 31.6% in the assay with NCI-H23 lung; 48.7% in the assay on NCI-H226 lung; 44.2% in the assay on NCI-H322M lung; 11.7% with HOP-62 NSCLC; -33.8% (active) with NCI-H460 lung; 104% with HOP-92 NSCLC. For the same molecule, the growth in the assay on NCI-H522 lung is 31.5%; in the assay on A549/ATCC NSCLC, 24.9%; in the assay with 786-0 renal, 32.4%; with COLO 205 colon it was 32.5%; with DU-145 prostate it was 7.1% (active); with K-562 leukemia, 18%. Moreover, the growth is 65.4% with MALME-3M melanoma; 74.5% with MDA-MB-231 breast; -6.13% (active) in the assay with RXF 393 renal; 29.9% in the assay with SF-268 CNS; 21.6% in the assay on SF-539 CNS; 65.5% in the assay with UACC-257 melanoma. Further, the growth with M14 melanoma is 44.7%.

`CCCCCCCC[n+]1ccc2ccccc2c1`: the growth was 36.5% in the assay on NCI-H23 lung; 61.4% with NCI-H226 lung; 99.2% in the assay on NCI-H322M lung; 77.2% in the assay with HOP-62 NSCLC; 73.9% in the assay on NCI-H460 lung; 52% in the assay with HOP-92 NSCLC. The growth in the assay on NCI-H522 lung was 29.8%; with A549/ATCC NSCLC, 88.7%; with 786-0 renal, 75.5%; with COLO 205 colon, 59%; in the assay with DU-145 prostate it was 82.7%; with K-562 leukemia, 22.6%. Besides, the growth with MALME-3M melanoma is 42.4%; in the assay on MDA-MB-231 breast it was 67%; with RXF 393 renal, 97.4%; in the assay with SF-268 CNS it was 80.4%; with SF-295 CNS it was 67%; in the assay on SF-539 CNS it was 62.6%. Moreover, the growth in the assay on UACC-257 melanoma was 20%; with M14 melanoma, 42.6%.

Regarding `O=C1CNC(c2ccccc2)c2cc(Cl)ccc2N1` (configuration not stated), the growth was 93.7% in the assay on NCI-H23 lung; 89.6% in the assay with NCI-H226 lung; 95.5% with NCI-H322M lung; 92% with HOP-62 NSCLC; 110% with NCI-H460 lung; 107% in the assay with HOP-92 NSCLC. Further, the growth in the assay on NCI-H522 lung was 69.3%; in the assay on A549/ATCC NSCLC, 95%; in the assay with 786-0 renal, 109%; in the assay with COLO 205 colon, 116%; in the assay with DU-145 prostate it was 100%; in the assay on K-562 leukemia it was 93.8%. For the same molecule, the growth in the assay with MALME-3M melanoma was 90.6%; in the assay on MDA-MB-231 breast, 94.9%; in the assay with RXF 393 renal, 99.2%; in the assay on SF-268 CNS it was 98.7%; with SF-295 CNS it was 103%; in the assay on SF-539 CNS, 104%. The growth in the assay on UACC-257 melanoma is 94.9%; in the assay on M14 melanoma it was 99.4%.

Consider `CCn1nccc1NC(=O)C(=O)c1cn(Cc2ccc(F)cc2)c2cccc(OC)c12`, for which the growth was 95.8% in the assay on NCI-H23 lung; 75.1% with NCI-H226 lung; 102% in the assay with NCI-H322M lung; 75.9% with HOP-62 NSCLC; 98.2% in the assay on NCI-H460 lung; 46.6% in the assay with HOP-92 NSCLC. Besides, the growth was 57.3% in the assay with NCI-H522 lung; 92.4% in the assay on A549/ATCC NSCLC; 72.7% in the assay with 786-0 renal; 106% in the assay with COLO 205 colon; 106% with DU-145 prostate; 79.9% in the assay with K-562 leukemia. Besides, the growth in the assay on MALME-3M melanoma was 109%; in the assay on MDA-MB-231 breast, 91.9%; with RXF 393 renal, 90.1%; in the assay with SF-268 CNS, 98.1%; in the assay on SF-295 CNS, 106%; with SF-539 CNS it was 98.1%. Also, the growth in the assay on UACC-257 melanoma was 97.6%; in the assay on M14 melanoma, 88.1%.

Consider `COc1ccc(O)c(CNC(=O)CN2CCCC2=O)c1`, for which the growth with NCI-H23 lung was 103%; in the assay with NCI-H226 lung, 99.4%; in the assay with NCI-H322M lung it was 95.6%; in the assay on HOP-62 NSCLC, 97.1%; with NCI-H460 lung, 97.5%; in the assay on HOP-92 NSCLC it was 86.1%. Besides, the growth was 101% in the assay with NCI-H522 lung; 105% in the assay with A549/ATCC NSCLC; 105% with 786-0 renal; 100% in the assay with COLO 205 colon; 108% with DU-145 prostate; 99.4% in the assay on K-562 leukemia. For the same molecule, the growth with MALME-3M melanoma was 96.6%; with MDA-MB-231 breast, 96.5%; in the assay with RXF 393 renal, 109%; with SF-268 CNS, 96.8%; in the assay on SF-295 CNS, 103%; in the assay on UACC-257 melanoma, 104%. Also, the growth in the assay on M14 melanoma is 98%.
